The list is not random: actives were taken first. Their share in the collection is about 3.5%.
TEAD-YAP block: TEAD-YAP interaction inhibition. 640,000 tested, 1.4% active. HEK-TIYL cells, TEAD-Gal4/YAP UAS-luciferase luminescence. inhibition, % at 9.12 µM; in the data active means inhibition above about 32%;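 further: 0% = median of test compound wells and 100% = reference inhibitor wells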
FBW7 act: activators of human E3 ligase FBW7. Q969H0. AlphaScreen FBW7–phospho-cyclin E peptide binding, activator screen. normalized activity (activation), % at 26.1 µM. 650,000 tested, 0.13% active; in the data active means normalized activity above about 1.9%;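 further: purified mutant Fbw7 with reduced substrate affinity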
GPR151 ag: activators of human GPR151; 650,000 tested, 1% active; AID 1508602; PathHunter beta-arrestin GPR151 cells, luminescence; activation, % at 11.2 µM; in the data active means activation above about 4.9%;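 further: 0% = median of compound wells and 100% = cells with positive control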
MITF inh: blocks human microphthalmia-associated transcription factor | AID 1259374 | AlphaScreen MITF homodimerization, bead proximity signal | 650,000 tested, 0.91% active | O75030 | inhibition, % at 2.6 µM; in the data active means inhibition above about 50%;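 further: 0% = vehicle wells with protein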
Target sequence (O75030 whole entry, looked up): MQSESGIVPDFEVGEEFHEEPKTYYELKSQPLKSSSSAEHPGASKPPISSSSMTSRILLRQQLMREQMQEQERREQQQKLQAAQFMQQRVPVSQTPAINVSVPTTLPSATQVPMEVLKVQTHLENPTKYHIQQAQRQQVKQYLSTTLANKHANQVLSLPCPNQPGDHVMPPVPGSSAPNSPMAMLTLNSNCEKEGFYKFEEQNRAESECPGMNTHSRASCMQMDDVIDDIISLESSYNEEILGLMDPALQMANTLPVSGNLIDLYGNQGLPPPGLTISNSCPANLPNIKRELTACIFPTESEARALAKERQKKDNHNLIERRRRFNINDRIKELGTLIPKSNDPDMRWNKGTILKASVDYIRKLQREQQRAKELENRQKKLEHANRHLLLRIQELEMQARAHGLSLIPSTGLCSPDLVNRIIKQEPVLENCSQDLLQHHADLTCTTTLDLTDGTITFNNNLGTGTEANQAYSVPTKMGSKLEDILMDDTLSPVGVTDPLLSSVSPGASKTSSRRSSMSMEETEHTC
* = called active by the depositor; ! = repeats disagree.

SMILES	TEAD-YAP block	FBW7 act	GPR151 ag	MITF inh
Cc1ccc(C(C)CCN2CCN(CCOCCO)CC2)o1 (stereo unspecified)	3	0	1	7
CC(C(=O)OCc1ccc(F)cc1)N1C(=O)C(=O)c2cc(Br)ccc21 (stereo unspecified)	0	0	1	53*
COc1cccc2sc(N(C)c3ccccc3)nc12	47*	0	-2	-4
O=C1c2cccc3cccc(c23)C(=O)N1CCS(=O)(=O)OCC(F)(F)F	2	0	0	12
CCOC(=O)c1c(NC(=O)c2ccc(Cl)cc2Cl)sc(C)c1C	-10	0	0	-8
CC(=O)C1=C(O)C(=O)N(CC(CC(=O)O)c2ccccc2)C1c1ccccc1F (stereo unspecified)	1	0	-1	-3
CCc1ccc(NC(=O)CSc2nc3ccccc3c(=O)n2CCc2ccc(OC)c(OC)c2)cc1	-1	0	0	-8
O=C(N/N=C/c1cc(Br)cc(I)c1O)c1cccnc1	68*	0	0	41
O=C1c2ccccc2NC(CCc2ccccc2)N1c1ccccc1 (stereo unspecified)	-44	0	-1	-5
CCOc1cccc2c1OC(c1ccc(OC)cc1)N1N=C(c3ccc(C)o3)CC21 (stereo unspecified)	-12	0	-2	-4
c1ccc(Nc2nc(Nc3cccnc3)nc3c2ncn3-c2ccccc2)cc1	34*	0	-2	15
Cc1cccc(Oc2nc3c(C)cccn3c(=O)c2/C=C(\C#N)C(=O)N2CCOCC2)c1	36*	0	0	16
Cn1nnnc1Sc1nc(CN2CCOCC2)nc2scc(-c3cccs3)c12	61*	0	-1	-1
COc1ccc(C2CC(=O)c3c(ccc4ccccc34)N2)cc1 (stereo unspecified)	0	0	-1	11
COc1cccc(C(=O)O/N=C(\N)c2cccnc2)c1	-41	0	-4	9
CCOC(=O)c1sc(NC(=O)COc2cccc(C)c2C)c(C(=O)OCC)c1C	-7	0	0	21
CN(c1ccccc1)S(=O)(=O)c1ccc2c(c1)oc(=O)n2C	56*	1	-1	10
CCOc1ccccc1C1C(C(=O)OCCOC)=C(C)NC2=C1C(=O)CC(c1ccc(OC)c(OC)c1)C2 (stereo unspecified)	-5	0	0	-7
c1ccc(-c2ccc(NCc3cccs3)nn2)cc1	9	0	0	6
C/C(=N\N=C1/NC(=O)C(C)S1)c1ccc(C)cc1 (stereo unspecified)	47*	0	0	-1
COc1ccc(NC2=NC(=S)N(c3ccccc3)C23CCCCC3)cc1	-2	0	-1	7
COCCNC(=O)CCC1CCN(C(=O)C#Cc2ccccc2)CC1	38*	0	2	2
NC(=O)c1ccc(N2CCN(S(=O)(=O)c3ccc4ccccc4c3)CC2)c([N+](=O)[O-])c1	45*	0	3	4
Fc1ccccc1N1CCN(C2CCN(Cc3ccccc3)CC2)CC1	1	0	-1	49
CCOCCCNC(=O)c1ccc(CSc2ccc(C)cc2)cc1	-6	0	1	-7
SMILES	TEAD-YAP block	FBW7 act	GPR151 ag	MITF inh
NC(=O)COC(=O)c1cc(Cl)cc(Cl)c1N	0	0	-1	-1
Cc1nn(C)c(C)c1-c1nc(NCCO)c2ncn(-c3ccsc3)c2n1	43*	0	0	8
COc1ccc(CN2CCN(C(=O)c3ccco3)CC2)cc1	-4	0	1	39
COc1ccc(CCNc2nc(Cl)ncc2C)cc1	42*	0	1	13
Fc1cc(-c2nc(Nc3ccc(CN4CCCCC4)cc3)ncc2F)cc(N2CCOCC2)c1	92*	0	2	-9
COc1cc(N2CCN(C(=O)Nc3ccccc3OC)CC2)nc(OC)n1	4	0	3	7
CCOc1ccc(C(=O)/C=C/c2cc(OC)c(OC)c(OC)c2)cc1	40*	0	2	10
Cc1cc(/C=C2/NC(=O)N(c3cccc(Cl)c3)C2=O)c(C)n1C	55*	0	-1	1

Screens: PubChem, The Scripps Research Institute Molecular Screening Center
